# Article PMC7862700, “An all-to-all approach to the identification of sequence-specific readers for epigenetic DNA modifications on cytosine”
# What was measured:
# Assay in all cases: DAPPL (digital affinity profiling via proximity ligation, sequencing); 10 mM Tris-HCl pH 7.5, 50 mM NaCl, 1 mM DTT, 4% glycerol, room temperature, 30 min; GST-TFs on glutathione beads, 16-mer random dsDNA library, 0.1% formaldehyde crosslink after washing; high values mean tight binding
# Settings in all cases: protein: recombinant; tags: N-terminal GST; dsDNA, one strand shown
# FLI1 = target: T1, FLI1 (Homo sapiens, UniProt Q01543 1-452)
# T1 sequence: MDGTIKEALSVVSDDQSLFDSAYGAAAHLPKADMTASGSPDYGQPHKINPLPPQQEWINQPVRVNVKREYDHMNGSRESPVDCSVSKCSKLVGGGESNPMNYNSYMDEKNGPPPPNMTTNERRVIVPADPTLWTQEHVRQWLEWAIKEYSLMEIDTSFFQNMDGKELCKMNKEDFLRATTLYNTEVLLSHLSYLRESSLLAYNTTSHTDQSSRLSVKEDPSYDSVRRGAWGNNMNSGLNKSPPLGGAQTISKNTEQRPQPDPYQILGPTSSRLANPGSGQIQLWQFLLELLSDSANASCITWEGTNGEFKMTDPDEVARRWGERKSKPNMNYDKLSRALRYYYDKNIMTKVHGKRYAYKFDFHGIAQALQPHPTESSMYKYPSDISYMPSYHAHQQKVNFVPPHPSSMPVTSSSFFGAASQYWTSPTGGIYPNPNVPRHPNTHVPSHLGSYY
# Method in brief: (§1)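 Human transcription factors carrying a GST fusion were produced in yeast, bound to glutathione beads, tagged with DNA barcodes and pooled together with a tag-only sample. Each pool was held with 200 nmole of a random double-stranded 16-mer DNA library in Tris/NaCl/DTT/glycerol buffer for 30 min at room temperature, then washed, crosslinked in 0.1% formaldehyde, proximity-ligated with BsaI/T4 ligase (1 h, 37 °C), PCR-amplified and sequenced on an Illumina NextSeq500. Binding signal is the read frequency of each hexamer for a given factor divided by its frequency in the tag-only sample.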
# ELK1 = target: T2, ELK1 (Homo sapiens, UniProt P19419 1-428)
# T2 sequence: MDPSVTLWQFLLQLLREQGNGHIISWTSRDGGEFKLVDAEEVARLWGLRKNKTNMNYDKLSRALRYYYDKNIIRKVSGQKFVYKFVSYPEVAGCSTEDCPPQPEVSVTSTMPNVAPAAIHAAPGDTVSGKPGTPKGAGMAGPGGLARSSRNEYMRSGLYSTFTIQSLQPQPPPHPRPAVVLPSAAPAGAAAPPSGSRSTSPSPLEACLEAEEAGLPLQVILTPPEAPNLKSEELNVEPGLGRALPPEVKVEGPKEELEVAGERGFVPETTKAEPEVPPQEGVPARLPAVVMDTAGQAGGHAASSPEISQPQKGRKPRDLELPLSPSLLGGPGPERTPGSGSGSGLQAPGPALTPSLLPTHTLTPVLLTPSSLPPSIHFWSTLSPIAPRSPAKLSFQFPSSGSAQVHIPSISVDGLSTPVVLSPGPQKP
# Method in brief: as §1
# GABPA = target: T3, GABPA (Homo sapiens, UniProt Q06546 1-454)
# T3 sequence: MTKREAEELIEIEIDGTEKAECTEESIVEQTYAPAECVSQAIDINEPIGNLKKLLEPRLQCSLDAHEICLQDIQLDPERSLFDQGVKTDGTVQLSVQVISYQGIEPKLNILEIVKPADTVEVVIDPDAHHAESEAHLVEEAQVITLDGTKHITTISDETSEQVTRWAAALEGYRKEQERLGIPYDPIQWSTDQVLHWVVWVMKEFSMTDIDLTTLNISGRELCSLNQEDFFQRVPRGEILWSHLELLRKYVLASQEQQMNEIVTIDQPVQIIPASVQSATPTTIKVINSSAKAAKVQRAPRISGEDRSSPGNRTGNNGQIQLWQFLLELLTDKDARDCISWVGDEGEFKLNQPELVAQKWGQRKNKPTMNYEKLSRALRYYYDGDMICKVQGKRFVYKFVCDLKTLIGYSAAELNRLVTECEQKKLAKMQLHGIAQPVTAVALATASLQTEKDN
# Method in brief: as §1
# ELF1 = ELF1 (Homo sapiens, UniProt P32519 1-619)
# Chain of ELF1 (P32519 whole entry): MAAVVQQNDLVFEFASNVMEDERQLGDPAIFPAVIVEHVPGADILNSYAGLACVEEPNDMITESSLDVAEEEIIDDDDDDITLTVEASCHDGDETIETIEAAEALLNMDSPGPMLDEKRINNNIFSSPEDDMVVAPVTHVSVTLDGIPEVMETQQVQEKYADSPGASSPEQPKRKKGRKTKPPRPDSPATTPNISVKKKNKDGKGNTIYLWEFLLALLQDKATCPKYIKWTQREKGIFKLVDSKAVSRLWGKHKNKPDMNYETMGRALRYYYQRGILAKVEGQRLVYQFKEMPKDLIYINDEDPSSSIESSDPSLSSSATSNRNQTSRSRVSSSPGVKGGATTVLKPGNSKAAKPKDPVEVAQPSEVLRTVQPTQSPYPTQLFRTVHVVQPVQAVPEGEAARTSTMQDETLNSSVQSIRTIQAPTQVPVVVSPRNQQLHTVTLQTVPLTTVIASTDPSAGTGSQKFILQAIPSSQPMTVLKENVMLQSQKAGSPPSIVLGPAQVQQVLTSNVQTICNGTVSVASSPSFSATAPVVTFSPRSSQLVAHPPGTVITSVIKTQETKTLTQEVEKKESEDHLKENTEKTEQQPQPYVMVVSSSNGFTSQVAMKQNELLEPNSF
# Method in brief: as §1
# EHF = target: T4, EHF (Homo sapiens, UniProt Q9NZC4 1-300)
# T4 sequence: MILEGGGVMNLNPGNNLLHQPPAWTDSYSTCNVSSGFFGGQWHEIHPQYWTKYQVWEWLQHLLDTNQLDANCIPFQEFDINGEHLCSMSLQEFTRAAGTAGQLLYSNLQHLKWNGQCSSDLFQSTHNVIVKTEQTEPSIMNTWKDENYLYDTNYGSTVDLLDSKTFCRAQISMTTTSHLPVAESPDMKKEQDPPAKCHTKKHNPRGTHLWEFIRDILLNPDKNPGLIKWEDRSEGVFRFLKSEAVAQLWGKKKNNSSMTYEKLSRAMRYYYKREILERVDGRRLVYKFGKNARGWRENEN
# Method in brief: as §1
# SPI1 = SPI1 (Homo sapiens, UniProt P17947 1-270)
# Method in brief: as §1
# SPIB = SPIB (Homo sapiens, UniProt Q01892 1-262)
# Chain of SPIB (Q01892 whole entry): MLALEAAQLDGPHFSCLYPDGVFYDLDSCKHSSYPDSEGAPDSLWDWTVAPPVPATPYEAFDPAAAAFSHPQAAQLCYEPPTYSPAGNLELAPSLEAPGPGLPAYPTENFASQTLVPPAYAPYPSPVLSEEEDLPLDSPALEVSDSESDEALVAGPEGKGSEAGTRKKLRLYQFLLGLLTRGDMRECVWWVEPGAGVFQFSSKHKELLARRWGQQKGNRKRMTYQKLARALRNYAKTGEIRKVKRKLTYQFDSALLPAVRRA
# Method in brief: as §1
# ELK3 = target: T5, ELK3 (Homo sapiens, UniProt P41970 1-407)
# T5 sequence: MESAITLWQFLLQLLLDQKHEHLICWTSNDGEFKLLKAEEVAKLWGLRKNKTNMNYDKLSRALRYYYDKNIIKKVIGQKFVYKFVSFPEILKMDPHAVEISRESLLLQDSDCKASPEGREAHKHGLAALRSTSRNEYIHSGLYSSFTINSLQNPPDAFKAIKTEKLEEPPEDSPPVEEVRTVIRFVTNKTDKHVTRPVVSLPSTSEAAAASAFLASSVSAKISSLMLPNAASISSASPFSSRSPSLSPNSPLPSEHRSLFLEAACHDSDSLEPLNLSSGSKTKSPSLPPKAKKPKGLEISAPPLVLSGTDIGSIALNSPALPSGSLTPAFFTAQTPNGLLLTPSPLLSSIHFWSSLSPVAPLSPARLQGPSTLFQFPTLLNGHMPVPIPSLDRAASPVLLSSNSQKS
# Method in brief: as §1
# FEV = target: T6, FEV (Homo sapiens, UniProt Q99581 1-238)
# T6 sequence: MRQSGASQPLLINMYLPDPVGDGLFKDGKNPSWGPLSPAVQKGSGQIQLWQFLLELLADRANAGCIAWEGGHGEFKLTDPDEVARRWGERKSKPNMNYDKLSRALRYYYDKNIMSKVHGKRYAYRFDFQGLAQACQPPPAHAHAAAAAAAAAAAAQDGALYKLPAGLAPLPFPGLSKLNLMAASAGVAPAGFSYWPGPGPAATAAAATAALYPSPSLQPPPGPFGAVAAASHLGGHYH
# Method in brief: as §1
# ETV5 = ETV5 (Homo sapiens, UniProt P41161 1-510)
# Chain of ETV5 (P41161 whole entry): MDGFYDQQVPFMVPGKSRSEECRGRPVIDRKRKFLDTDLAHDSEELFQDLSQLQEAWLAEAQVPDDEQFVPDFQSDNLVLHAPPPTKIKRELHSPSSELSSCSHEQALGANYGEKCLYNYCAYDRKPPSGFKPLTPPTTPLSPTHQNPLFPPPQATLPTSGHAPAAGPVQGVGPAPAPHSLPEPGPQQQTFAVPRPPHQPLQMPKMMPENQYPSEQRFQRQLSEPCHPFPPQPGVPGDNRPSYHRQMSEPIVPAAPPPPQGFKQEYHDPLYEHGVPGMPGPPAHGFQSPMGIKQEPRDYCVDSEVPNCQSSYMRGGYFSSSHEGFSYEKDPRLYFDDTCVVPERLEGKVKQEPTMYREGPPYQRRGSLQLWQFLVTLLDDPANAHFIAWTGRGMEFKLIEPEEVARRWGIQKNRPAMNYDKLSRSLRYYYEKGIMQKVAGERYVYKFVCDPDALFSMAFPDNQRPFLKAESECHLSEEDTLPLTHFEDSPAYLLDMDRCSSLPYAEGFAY
# Method in brief: as §1
# SPIC = target: T7, SPIC (Homo sapiens, UniProt Q8N5J4 1-248)
# T7 sequence: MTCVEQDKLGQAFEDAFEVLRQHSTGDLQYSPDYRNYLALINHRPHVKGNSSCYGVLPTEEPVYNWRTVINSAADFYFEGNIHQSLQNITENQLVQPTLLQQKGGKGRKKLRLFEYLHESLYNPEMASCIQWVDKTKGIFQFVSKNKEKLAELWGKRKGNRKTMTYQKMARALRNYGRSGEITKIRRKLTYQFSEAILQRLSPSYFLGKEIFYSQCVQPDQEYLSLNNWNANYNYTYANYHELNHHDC
# Method in brief: as §1
# ELF4 = ELF4 (Homo sapiens, UniProt Q99607 1-663)
# Chain of ELF4 (Q99607 whole entry): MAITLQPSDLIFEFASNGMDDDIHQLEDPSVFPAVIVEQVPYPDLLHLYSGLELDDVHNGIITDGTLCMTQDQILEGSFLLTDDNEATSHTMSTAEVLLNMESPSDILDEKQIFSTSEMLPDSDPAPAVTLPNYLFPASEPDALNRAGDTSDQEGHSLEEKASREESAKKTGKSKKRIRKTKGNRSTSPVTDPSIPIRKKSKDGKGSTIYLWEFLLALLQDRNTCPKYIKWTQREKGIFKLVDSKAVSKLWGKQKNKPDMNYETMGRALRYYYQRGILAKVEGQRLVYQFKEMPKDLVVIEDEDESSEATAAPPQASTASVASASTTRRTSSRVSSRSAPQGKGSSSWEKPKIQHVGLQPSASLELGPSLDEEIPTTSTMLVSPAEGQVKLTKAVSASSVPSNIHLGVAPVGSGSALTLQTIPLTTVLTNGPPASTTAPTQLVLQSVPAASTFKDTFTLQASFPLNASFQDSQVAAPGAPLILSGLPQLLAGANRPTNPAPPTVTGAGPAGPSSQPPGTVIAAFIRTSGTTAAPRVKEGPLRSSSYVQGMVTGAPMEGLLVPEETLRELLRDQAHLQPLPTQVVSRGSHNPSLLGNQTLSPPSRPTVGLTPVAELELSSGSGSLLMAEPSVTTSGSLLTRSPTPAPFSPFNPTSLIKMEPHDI
# Method in brief: as §1
# ELK4 = target: T8, ELK4 (Homo sapiens, UniProt P28324-2 1-405)
# T8 sequence: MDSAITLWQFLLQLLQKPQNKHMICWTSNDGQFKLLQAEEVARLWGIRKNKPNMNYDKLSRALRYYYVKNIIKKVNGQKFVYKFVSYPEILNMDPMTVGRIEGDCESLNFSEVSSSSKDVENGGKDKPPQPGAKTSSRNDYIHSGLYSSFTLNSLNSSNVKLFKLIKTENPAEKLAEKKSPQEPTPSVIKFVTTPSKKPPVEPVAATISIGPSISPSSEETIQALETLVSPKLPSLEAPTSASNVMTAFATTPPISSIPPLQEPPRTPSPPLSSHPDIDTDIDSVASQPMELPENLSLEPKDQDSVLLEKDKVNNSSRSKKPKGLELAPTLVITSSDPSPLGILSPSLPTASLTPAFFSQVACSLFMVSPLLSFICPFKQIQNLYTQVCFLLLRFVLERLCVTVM
# Method in brief: as §1
# ETV2 = target: T9, ETV2 (Homo sapiens, UniProt O00321 1-342)
# T9 sequence: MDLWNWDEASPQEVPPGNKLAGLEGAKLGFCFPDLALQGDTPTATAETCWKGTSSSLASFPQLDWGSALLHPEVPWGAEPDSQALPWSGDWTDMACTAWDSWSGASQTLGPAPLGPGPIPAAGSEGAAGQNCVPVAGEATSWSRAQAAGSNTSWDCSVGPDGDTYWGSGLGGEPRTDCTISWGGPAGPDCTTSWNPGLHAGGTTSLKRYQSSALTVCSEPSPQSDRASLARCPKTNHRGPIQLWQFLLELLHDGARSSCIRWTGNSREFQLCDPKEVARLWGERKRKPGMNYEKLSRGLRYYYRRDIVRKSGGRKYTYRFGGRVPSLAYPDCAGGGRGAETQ
# Method in brief: as §1
# ELF3 = target: T10, ELF3 (Homo sapiens, UniProt P78545 1-371)
# T10 sequence: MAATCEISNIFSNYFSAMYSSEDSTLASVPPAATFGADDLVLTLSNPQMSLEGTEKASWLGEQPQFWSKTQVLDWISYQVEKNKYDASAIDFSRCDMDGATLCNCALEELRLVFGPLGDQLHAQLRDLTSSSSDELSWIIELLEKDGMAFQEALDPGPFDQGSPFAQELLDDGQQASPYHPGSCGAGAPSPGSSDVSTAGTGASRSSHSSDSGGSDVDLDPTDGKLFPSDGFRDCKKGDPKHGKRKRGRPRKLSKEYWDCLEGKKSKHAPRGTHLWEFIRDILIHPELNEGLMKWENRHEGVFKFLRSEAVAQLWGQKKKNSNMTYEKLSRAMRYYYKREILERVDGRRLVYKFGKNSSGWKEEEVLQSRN
# Method in brief: as §1
# ETV1 = ETV1 (Homo sapiens, UniProt P50549 1-477)
# Chain of ETV1 (P50549 whole entry): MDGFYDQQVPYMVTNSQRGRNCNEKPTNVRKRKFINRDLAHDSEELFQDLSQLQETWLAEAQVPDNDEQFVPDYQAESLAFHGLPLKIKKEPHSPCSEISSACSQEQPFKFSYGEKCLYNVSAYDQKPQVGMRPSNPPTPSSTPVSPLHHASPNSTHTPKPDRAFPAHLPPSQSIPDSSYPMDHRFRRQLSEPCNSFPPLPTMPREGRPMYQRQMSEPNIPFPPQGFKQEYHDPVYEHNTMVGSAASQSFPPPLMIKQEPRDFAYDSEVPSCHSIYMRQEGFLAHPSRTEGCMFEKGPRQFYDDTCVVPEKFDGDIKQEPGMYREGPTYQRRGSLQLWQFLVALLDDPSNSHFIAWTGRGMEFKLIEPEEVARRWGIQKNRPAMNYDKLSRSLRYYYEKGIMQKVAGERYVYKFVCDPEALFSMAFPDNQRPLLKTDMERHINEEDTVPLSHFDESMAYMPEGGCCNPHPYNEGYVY
# Method in brief: as §1
Sequence,binding signal (FLI1),binding signal (ELK1),binding signal (GABPA),binding signal (ELF1),binding signal (EHF),binding signal (SPI1),binding signal (SPIB),binding signal (ELK3),binding signal (FEV),binding signal (ETV5),binding signal (SPIC),binding signal (ELF4),binding signal (ELK4),binding signal (ETV2),binding signal (ELF3),binding signal (ETV1)
CTGCAG,"1.13 fold enrichment (6-mer frequency, TF over GST control)","1.1 fold enrichment (6-mer frequency, TF over GST control)","1.16 fold enrichment (6-mer frequency, TF over GST control)","1.08 fold enrichment (6-mer frequency, TF over GST control)","1.18 fold enrichment (6-mer frequency, TF over GST control)","1.14 fold enrichment (6-mer frequency, TF over GST control)","1.08 fold enrichment (6-mer frequency, TF over GST control)","1.05 fold enrichment (6-mer frequency, TF over GST control)","1.1 fold enrichment (6-mer frequency, TF over GST control)","1.11 fold enrichment (6-mer frequency, TF over GST control)","1.37 fold enrichment (6-mer frequency, TF over GST control)","1.17 fold enrichment (6-mer frequency, TF over GST control)","1.26 fold enrichment (6-mer frequency, TF over GST control)","1.3 fold enrichment (6-mer frequency, TF over GST control)","1.02 fold enrichment (6-mer frequency, TF over GST control)",–
GTATGG,"1.12 fold enrichment (6-mer frequency, TF over GST control)","1.04 fold enrichment (6-mer frequency, TF over GST control)","1.04 fold enrichment (6-mer frequency, TF over GST control)","1.08 fold enrichment (6-mer frequency, TF over GST control)","1.05 fold enrichment (6-mer frequency, TF over GST control)","1.06 fold enrichment (6-mer frequency, TF over GST control)","1.1 fold enrichment (6-mer frequency, TF over GST control)",–,"1.01 fold enrichment (6-mer frequency, TF over GST control)","1.02 fold enrichment (6-mer frequency, TF over GST control)","1.08 fold enrichment (6-mer frequency, TF over GST control)","1.02 fold enrichment (6-mer frequency, TF over GST control)","1.01 fold enrichment (6-mer frequency, TF over GST control)","1.03 fold enrichment (6-mer frequency, TF over GST control)","1.04 fold enrichment (6-mer frequency, TF over GST control)","1.16 fold enrichment (6-mer frequency, TF over GST control)"
